Measurements reported in PubChem BioAssay (NCATS).
Inconclusive results are not listed. A call without a number means that no potency is given here. The source made the active and inactive calls. The call rests on the fitted dose curve; in most records, active means well fitted curve in the direction sought with a large enough effect; inconclusive means small, poorly fitted or top-dose-only effect, or another doubt; inactive means no such curve, though single readings can be large; an effect the other way counts as inactive or inconclusive.

Columns and labels:
SKOV3 = experiment: Primary qHTS to identify gynecologic anti-cancer compounds using libraries of approved drugs and bioactive compounds (AID 1345084); conditions: Gynecologic cancer cell panel viability, ATPlite luminescence, 48 h; series mostly up to 57.5 µM; further: nearly all actives have a fitted effect of over 55% in size
Outline: (§1)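 Cells, 1,000 per well, plated 16 h, then exposed 48 h at 37 C to compounds. Viability by ATPlite luminescence after 15 min at room temperature.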

Tov112D = experiment: as above; conditions: Gynecologic cancer cell panel viability, ATPlite luminescence, 48 h; series mostly up to 57.5 µM
Outline: as §1

Tov-21-G = experiment: as above; conditions: Gynecologic cancer cell panel viability, ATPlite luminescence, 48 h; series mostly up to 57.5 µM
Outline: as §1

[1] = qHTS assay to identify inhibitors of the type 1 interferon - major histocompatibility complex class I in skeletal muscle: Counter screen cell viability and HiBit confirmation (AID 1347412); conditions: iHSKM muscle cells + IFN-b, HiBiT or CellTiter-Glo, 24 h; further: nearly all actives have a fitted effect of over 60% in size
Outline: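 Luminescence read-out: Nano-Glo HiBiT lytic signal from C-terminally HiBiT-tagged HLA-B in CRISPR-edited human myoblasts, plus CellTiter Glo ATP as viability counter screen. IFN-beta 4.0 ng/ml; 24 hrs treatment at 37 C, 5% CO2.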
Potency means the concentration at half of the fitted maximal effect.

In the case of `CC(=O)c1c(C)cc2cccc(O)c2c1O[C@@H]1O[C@H](CO)[C@@H](O)[C@H](O)[C@H]1O`, the Potency (SKOV3) is reported as “inactive” and the Potency (Tov112D) is reported as “inactive”.
With `C/C=C(/C)C(=O)O[C@@H]1C[C@@H](OC(=O)CC(C)C)C2(C)C3C(=O)C=C(C)C2C3C1(C)C` (stereo not given in full) the Potency (SKOV3) was “inactive”, the Potency (Tov-21-G) was “inactive” and the Potency (Tov112D) was “inactive”.
For `CCNC(=O)C#Cc1ccc2c(C(=Nc3ccc(CN(C)C)cc3)c3ccccc3)c(O)[nH]c2c1`, the Potency (SKOV3) was 1.41 µM (active), the Potency ([1]; HiBiT) was 17.6 µM (active) and the Potency ([1]; Viability) was 9.91 µM (active).
For `COc1ccc(C[C@H]2COC(=O)[C@@H]2Cc2ccc(O[C@@H]3O[C@H](CO)[C@@H](O)[C@H](O)[C@H]3O)c(OC)c2)cc1OC`, the Potency (SKOV3) was 4.47 µM (active), the Potency (Tov-21-G) was “inactive” and the Potency (Tov112D) was “inactive”.
With `COC1CC(=O)C23C(=O)NC(Cc4c[nH]c5ccccc45)C2C(C)C2(C)OC2C3/C=C/CC(C)CC1O` (stereo not given) the Potency (SKOV3) was 8.91 µM (active) and the Potency (Tov112D) was “inactive”.
In the case of `C=C1C(=O)OC2C(OC(=O)C=C(C)C)C(C)=C3C(=O)C=C(C)C3C(O)C12` (stereo not given), the Potency (SKOV3) is reported as 12.6 µM (active) and the Potency (Tov112D) is reported as “inactive”.
In the case of `CCC(=C(c1ccc(OCCN2CCCC2)cc1)c1ccc(OCCN2CCCC2)cc1)c1ccccc1`, the Potency (Tov-21-G) is reported as “inactive” and the Potency (Tov112D) is reported as “inactive”.
For `Cc1cc2occ(CN(C)CCN(C)Cc3cn(-c4cccc(C(F)(F)F)c4)c4ccccc34)c(=O)c2cc1C`, the Potency (Tov-21-G) was 28.2 µM (active).
In the case of `C=C1C(=O)OC[C@@H]1C/C=C(\C)CC1CC(C)C(=O)O1` (stereo not given in full), the Potency (Tov-21-G) is reported as “inactive” and the Potency (Tov112D) is reported as “inactive”.
For `O=C(CCl)Nc1cccc(NC2=NS(=O)(=O)c3ccccc32)c1`, the Potency (Tov-21-G) was “inactive”.
For `COc1cc(/C=N\NC(=O)c2ccc3c(c2)OCO3)ccc1OCc1ccccc1`, the Potency (Tov-21-G) was “inactive” and the Potency (Tov112D) was “inactive”.
For `CC(=O)O[C@H]1CC2C(COC(=O)CC(C)C)=CO[C@@H](OC(=O)CC(C)C)C2[C@]12CO2` (stereo not given in full), the Potency (Tov-21-G) was “inactive” and the Potency (Tov112D) was “inactive”.
In the case of `COc1ccc2nc3n[nH]c(C)c3c(NCCOCCO)c2c1`, the Potency (Tov-21-G) is reported as “inactive” and the Potency (Tov112D) is reported as “inactive”.
For `Cc1nc2ccc(-n3ncc(C(=O)c4cc5ccccc5[nH]4)c3N)cc2[nH]1`, the Potency (Tov-21-G) was 28.2 µM (active).
For `C=C1C(=O)OC2/C=C(/C)C3=CC(=O)C(C)(CC(OC(=O)/C(C)=C/COC(C)=O)C12)O3` (stereo not given), the Potency (Tov-21-G) was 11.2 µM (active).
In the case of `N#Cc1cnc2c(Cl)cc(NCc3cn(CCN4CCCCCC4)nn3)cc2c1Nc1ccc(F)c(Cl)c1`, the Potency (Tov-21-G) is reported as “inactive” and the Potency (Tov112D) is reported as “inactive”.
For `COC1CC/C=C(\C)C(=O)Nc2cc(O)cc(c2)CC(C)CC(OC)C(O)C(C)/C=C(\C)C1OC(N)=O` (stereo not given), the Potency (Tov-21-G) was 3.98 µM (active).
For `CC(C)c1cc2c(N3CCN(C4=NCC(C)(C)S4)CC3)ncnc2s1`, the Potency (Tov-21-G) was “inactive” and the Potency (Tov112D) was “inactive”.
In the case of `CCN(Cc1cc(Nc2nc(C)cn3c(-c4cn[nH]c4)cnc23)sn1)C(C)(C)CO`, the Potency (Tov-21-G) is reported as 0.355 µM (active).
With `COCc1c(Cl)ccc2c1CC[C@H]2c1ncc[nH]1` the Potency (Tov-21-G) was 10 µM (active).
With `CNC(=O)c1cc(Oc2ccc(NC(=O)c3cccc(C(F)(F)F)c3)cc2)ccn1` the Potency (Tov-21-G) was “inactive” and the Potency (Tov112D) was “inactive”.
In the case of `COc1cc(/C=C2\CCCN([C@@H](C)c3ccc(F)cc3)C2=O)ccc1-n1cnc(C)c1`, the Potency (Tov-21-G) is reported as “inactive” and the Potency (Tov112D) is reported as “inactive”.
For `C=C1C(=O)O[C@H]2C3=C(C)CCC[C@]3(C)C(=O)C[C@@H]12`, the Potency (Tov-21-G) was 20 µM (active).
With `CC(=O)Nc1cccc(-c2csc(Nc3cc(C)ccn3)n2)c1` the Potency (Tov-21-G) was “inactive” and the Potency (Tov112D) was “inactive”.
With `CO[C@@H]1CC(OC2CCC3(C)C(CCC45CCC(C6=CC(=O)OC6)C(C)(CCC43)C5=O)C2)O[C@H](C)[C@@H]1O[C@@H]1O[C@H](CO[C@@H]2O[C@H](CO)[C@@H](O)[C@H](O)[C@H]2O)[C@@H](O)[C@H](O)[C@H]1O` (stereo not given in full) the Potency (Tov-21-G) was 3.16 µM (active) and the Potency (Tov112D) was 2.82 µM (active).
In the case of `COc1ccc(CCc2nc3cc(-c4c(C)noc4C)ccc3n2CC(C)N2CCOCC2)cc1Cl` (stereo not given), the Potency (Tov-21-G) is reported as “inactive” and the Potency (Tov112D) is reported as “inactive”.
With `Cc1cc(C(=O)Nc2cc(Nc3ccc4c(/C=C/c5ccccn5)n[nH]c4c3)ccc2F)n(C)n1` the Potency (Tov-21-G) was “inactive” and the Potency (Tov112D) was “inactive”.
For `CCc1cc(C(N)=O)ccc1-n1nc(C(C)C)c2c(-n3cnc(-c4cnn(C)c4)c3)ccnc21`, the Potency (Tov-21-G) was 3.55 µM (active).
With `CCn1c(-c2nonc2N)nc2c(C#CCO)ncc(OCCCN)c21` the Potency (Tov-21-G) was “inactive”.
In the case of `C=CC(=O)N1CCC(Oc2cc3c(Nc4ccc(Cl)c(Cl)c4F)ncnc3cc2OC)CC1`, the Potency (Tov-21-G) is reported as 25.1 µM (active).
For `FC(F)(F)c1ccc(/C=C/c2nc(COc3ccc(CCCCn4ccnn4)cc3)co2)cc1`, the Potency (Tov-21-G) was “inactive” and the Potency (Tov112D) was “inactive”.
With `Cc1ccc(O)cc1Nc1ccnc(Nc2cccc(C(N)=O)c2)n1` the Potency (Tov-21-G) was 10 µM (active).
In the case of `Cc1cc(C)c2c(c1)C(N(Cc1cc(C(F)(F)F)cc(C(F)(F)F)c1)c1nnn(C)n1)CCCN2CC1CCC(C(=O)O)CC1` (stereo not given), the Potency (Tov-21-G) is reported as “inactive”.
With `CCn1c2ccccc2c2cc(Nc3ccnc(NCCCN4CCOCC4)n3)ccc21` the Potency (Tov-21-G) was “inactive” and the Potency (Tov112D) was “inactive”.
For `CCc1c[nH]c2ncnc(N3CC[C@](N)(CNC(=O)c4ccc(F)cc4F)C3)c12`, the Potency (Tov-21-G) was 1 µM (active) and the Potency (Tov112D) was “inactive”.
